According to PubChem BioAssay AID1814 (Broad Institute, 2009):
Among all 300,000 compounds or so, about 22,000 (7.3%) were called active. Inconclusive results (about 2%) are left out. Only a selection was taken, and actives are over-represented in it overall. A number with no mark means an inactive call. No stated cut-off is given here; in the data, active means activity score below about -60%; inconclusive means mostly about -28% to -61%; inactive means positive scores.

Test: Activators via SNCA 5'UTR binding, MLPCN (AID 1814)
Conditions: alpha-synuclein 5'UTR reporter, activators screen; stronger effect = lower value; tested at 7.5 µM
For `Cn1ccnc1-c1nnn(-c2ccc(F)cc2)n1`, the activity score was -89.8% (active).
For `CSCCNC(=O)c1ccc2nc(Cc3ccccc3F)oc2c1`, the activity score was -130% (active).
In the case of `N#CC1=C(N)Oc2cc(O)ccc2C1C1CCCCC1` (stereo not given), the activity score is reported as -65.6% (active).
For `CCC(=O)NC(=Nc1nc2ccccc2s1)NC(=O)CC`, the activity score was -101% (active).
For `Nc1ccccc1SCc1cc([N+](=O)[O-])cc2c1OCOC2`, the activity score was -66.8% (active).
In the case of `COc1ccc(-c2cn3cccnc3n2)cc1`, the activity score is reported as -75.4% (active).
With `COC(=O)c1sc(N2CCN(Cc3ccccc3)CC2)nc1N` the activity score was -67.9% (active).
For `COc1ccc(C2CC(c3cccs3)=NN2c2ccccc2)cc1` (stereo not given), the activity score was -69% (active).
In the case of `CCc1c(C)sc(NC(=O)c2cccs2)c1C(N)=O`, the activity score is reported as -151% (active).
Molecule `O=c1oc2ccccc2cc1-c1cn(-c2ccccc2)c(=S)[nH]1` has an activity score of 119%.
In the case of `Cc1nc2cc(NC(=O)NCc3ccccc3)ccc2o1`, the activity score is reported as -102% (active).
With `Nc1cccc(CCc2nc3ccccc3[nH]2)c1` the activity score was -77.9% (active).
In the case of `Cc1nn(-c2ccccc2)c(Cl)c1/C=C/C(=O)c1ccc(O)cc1`, the activity score is reported as -125% (active).
For `COc1ccc(C(=NN)c2ccc(OC)cc2)cc1`, the activity score was -133% (active).
In the case of `CC(C)c1ccc(Nc2ncccc2C#N)cc1`, the activity score is reported as -111% (active).
For `CCCCC(=O)Nc1nc(C)c(-c2csc(Nc3ccc(Cl)cc3)n2)s1`, the activity score was -62.8% (active).
For `CCC(=O)Oc1cccc(C(=O)Nc2ccc(-c3nnc(-c4ccco4)o3)cc2)c1`, the activity score was -227% (active).
In the case of `Cc1ccc2nc(Nc3ccccc3)cc(C)c2c1`, the activity score is reported as -82.2% (active).
For `CC1CCN(c2ccc(-c3ccc(NC(=O)c4ccco4)cc3)nn2)CC1`, the activity score was -144% (active).
For `CCOc1ccc(C(=O)Nc2cccc(SC)c2)cc1`, the activity score was -168% (active).
For `Cc1ccc(/C=N/NC(=O)CSc2nc3ccccc3o2)cc1`, the activity score was -108% (active).
With `COc1ccc(-c2cc3n(n2)CCc2nc4ccccc4n2-3)cc1` the activity score was -137% (active).
With `O=C(CC1Nc2ccccc2NC1=O)Nc1ccccc1` (stereo not given) the activity score was -128% (active).
With `Clc1ccc(Nc2ccc3ccccc3n2)cc1` the activity score was -61.9% (active).
For `COc1ccccc1CSc1nc2ccccc2[nH]1`, the activity score was -156% (active).
With `CCc1ccc2nc3sc(C(=O)Nc4nnc(CC)s4)c(N)c3cc2c1` the activity score was -71.1% (active).
Molecule `Cc1c(Cl)c([N+](=O)[O-])nn1Cc1ccc(C(=O)N/N=C\c2cc(Cl)ccc2O)o1` has an activity score of 81.2%.
With `Cc1nc(-c2ccccc2)sc1C(=O)/C=C/N(C)C` the activity score was -76.2% (active).
For `Cc1nn(C)cc1CNC(=O)Nc1ccc(Cl)cc1`, the activity score was -69.4% (active).
For `COc1ccc(OC)c(C2C3=C(N=c4s/c(=C\c5cccc(O)c5)c(=O)n42)c2ccccc2CC3)c1` (stereo not given), the activity score was 58.4%.
For `CCN(CC)C(=O)CSc1ncnc2c1cnn2-c1ccccc1`, the activity score was -129% (active).
In the case of `COc1ccc(-c2cc(C(=O)NC(Cc3c[nH]c4ccccc34)C(=O)O)c(C)o2)cc1OC` (stereo not given), the activity score is reported as -104% (active).
With `Cc1ccc2nc(/C(C#N)=C\c3ccc(OC(=O)c4cccs4)cc3)[nH]c2c1` the activity score was -283% (active).
For `Cc1ccc(-c2csc(NC(=O)c3cccs3)n2)cc1`, the activity score was -239% (active).
In the case of `CCC(=O)Nc1ccc(C(=O)Nc2cccc(OC)c2)cc1`, the activity score is reported as -74.7% (active).
For `Cn1c(=NC(=O)C2CC2)sc2cc(F)cc(F)c21`, the activity score was -88% (active).
In the case of `COc1ccc(C(=O)CC(=O)c2ccc(C)cc2)c(O)c1`, the activity score is reported as -96.9% (active).
With `O=C(Nc1ccc2c(c1)OCCO2)c1ccoc1` the activity score was -84.8% (active).
For `Oc1ccccc1CNc1ncc(Br)cc1Br`, the activity score was -62.4% (active).
For `O=C(Nc1nc(-c2ccc3c(c2)OCO3)cs1)c1ccncc1`, the activity score was -99.5% (active).
In the case of `Cc1ccc(OCC(=O)Nc2ccc(-c3nnc(-c4ccco4)o3)cc2)cc1`, the activity score is reported as -69.1% (active).
For `Cc1nnc(NC(=O)/C=C/c2ccco2)s1`, the activity score was -101% (active).
With `COc1cccc(C(=O)Nc2cc3c(cc2Br)OCCCO3)c1` the activity score was -98.2% (active).
With `Cc1ccc(NC(=O)OCc2cncs2)cc1` the activity score was -112% (active).
For `Cc1ccc(C(=O)Nc2nnc(-c3cccs3)s2)cc1C`, the activity score was -218% (active).
In the case of `COc1cccc(/C=N/Nc2cc(C)nc(-c3ccccc3O)n2)c1O`, the activity score is reported as 82.8%.
With `O=C(CSc1nnnn1C1CCCC1)N1CCCCC1` the activity score was -88% (active).
With `CN(C)CCCN(C(=O)c1ccc(S(=O)(=O)N2CCCCCC2)cc1)c1nc2ccc(Br)cc2s1` the activity score was 75.3%.
In the case of `COc1cc(/C=C(\C#N)c2nc3ccccc3[nH]2)ccc1O`, the activity score is reported as -152% (active).
For `Oc1ccc(/C=N/NC2=NCCCCC2)c(O)c1`, the activity score was -141% (active).
For `CC(C)(C)C1CCc2c(sc3nc(SCC(N)=O)nc(N)c23)C1` (stereo not given), the activity score was -196% (active).
In the case of `O=C(Nc1ccccc1)c1cc2ccccc2[nH]1`, the activity score is reported as -180% (active).
For `Cc1ccc(SCCSc2ncccn2)cc1`, the activity score was -110% (active).
With `Cc1nn(-c2ccccc2)c(C)c1NC(=O)CCl` the activity score was -101% (active).
With `Cc1ccnc(NC(=O)c2ccc(NC(=O)c3ccco3)cc2)c1` the activity score was -164% (active).
With `O=C(NC(=S)Nc1ccc(Cl)cc1Cl)C1CC1` the activity score was -107% (active).
With `CCc1ccc(NC2Nc3cc(C)nn3S2)cc1` (stereo not given) the activity score was -79.3% (active).
With `Cc1cc(Cl)ccc1OCc1nc(-c2ccncc2)no1` the activity score was -162% (active).
With `Cc1cccc(NC(=O)Nc2ccc3c(c2)OCO3)n1` the activity score was -251% (active).
In the case of `CC12CN3CCN(CC(C3)/C1=N\NC(=O)c1ccccc1N)C2`, the activity score is reported as -83.3% (active).
With `O=[N+]([O-])c1ccc(O)c(/C=N/Nc2ccccc2[N+](=O)[O-])c1` the activity score was -63.1% (active).
For `O=C(O)C1CCN(C(=O)OCc2ccccc2)CC1`, the activity score was -142% (active).
Work on `CC[C@H]1CN2CCc3cc(OC)c(OC)cc3[C@@H]2C[C@@H]1C[C@H]1NCCc2cc(OC)c(OC)cc21` yielded an activity score of 109%.
For `O=C(c1cc(-c2ccccc2O)on1)N1CCCC1`, the activity score was -142% (active).
In the case of `S=C(NCCc1ccccc1)N1CCCCC1`, the activity score is reported as -106% (active).
